Rows were chosen to be rich in hits. Some 2.7% of all compounds tested hit in one or more screens of this group.
Nrf2 ARE act: Nrf2 pathway activation; actives 0.31% (n = 410,000); Potency, µM (titrated, usually from 46.1 µM), inactives show at the highest dose activation, usual class: activators; AID 624171; AREc32 ARE-luciferase reporter (MCF7-derived line), luminescence, 24 h; further: potency means the concentration at half of the fitted maximal effect; % of control where 0% means no effect; nearly all actives have a fitted effect of over 65% in size
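Quantitative high-throughput format: AREc32 reporter cells, 1000 per well, received compound by pin transfer and were incubated 24 hr at 37 deg C, 5% CO2, before Steady-Glo luminescence detection.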
Nrf2 block: Nrf2 pathway inhibition; A549 ARE-Fluc reporter, luciferase luminescence, 18-24 h; Potency, µM (highest dose often 46 µM), for the others: at the highest dose activity change, negative = inhibition, hits mostly inhibitors; actives 2.1% (n = 360,000); further: potency means the concentration at half of the fitted maximal effect; on the % scale 0 is the no-effect control and ±100 the full control effect; nearly all actives have a fitted effect of over 60% in size
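Quantitative HTS in A549 cells stably bearing an antioxidant response element-firefly luciferase construct. Inhibition of Nrf2-driven transcription was scored by luminescence after 18-24 h of compound exposure at 37 °C.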
mIDH1 inhibitor: blocks human mutant IDH1 R132H enzyme | Potency, µM (doses to about 76.6 µM), for the others: at the highest dose activity change, negative = inhibition, actives largely listed as inhibitors | actives 0.093% (n = 390,000) | AID 602179 | IDH1-R132H enzyme, NADPH consumption, diaphorase/resazurin fluorescence; further: potency means the concentration at half of the fitted maximal effect; on the % scale 0 is the no-effect control and ±100 the full control effect; nearly all actives have a fitted effect of over 65% in size
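IDH1-R132H (0.5 ug/mL dispensed) in pH 7.5 Tris buffer was preincubated 30 min with compound, then given a substrate mix of 0.016 mM NADPH and 2 mM alpha-KG for 80 min at room temperature; remaining NADPH was read by diaphorase/resazurin fluorescence.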
12-LOX inh: inhibitors of human 12S-lipoxygenase ALOX12; purified 12hLO, xylenol orange hydroperoxide absorbance; AID 1671190; actives 1.1% (n = 580,000); Potency, µM (series often up to 108 µM), without a hit: at the top dose activity change, negative = inhibition, hits mostly inhibitors; further: potency means the concentration at half of the fitted maximal effect; on the % scale 0 is the no-effect control and ±100 the full control effect
Target sequence (P18054 whole entry, looked up): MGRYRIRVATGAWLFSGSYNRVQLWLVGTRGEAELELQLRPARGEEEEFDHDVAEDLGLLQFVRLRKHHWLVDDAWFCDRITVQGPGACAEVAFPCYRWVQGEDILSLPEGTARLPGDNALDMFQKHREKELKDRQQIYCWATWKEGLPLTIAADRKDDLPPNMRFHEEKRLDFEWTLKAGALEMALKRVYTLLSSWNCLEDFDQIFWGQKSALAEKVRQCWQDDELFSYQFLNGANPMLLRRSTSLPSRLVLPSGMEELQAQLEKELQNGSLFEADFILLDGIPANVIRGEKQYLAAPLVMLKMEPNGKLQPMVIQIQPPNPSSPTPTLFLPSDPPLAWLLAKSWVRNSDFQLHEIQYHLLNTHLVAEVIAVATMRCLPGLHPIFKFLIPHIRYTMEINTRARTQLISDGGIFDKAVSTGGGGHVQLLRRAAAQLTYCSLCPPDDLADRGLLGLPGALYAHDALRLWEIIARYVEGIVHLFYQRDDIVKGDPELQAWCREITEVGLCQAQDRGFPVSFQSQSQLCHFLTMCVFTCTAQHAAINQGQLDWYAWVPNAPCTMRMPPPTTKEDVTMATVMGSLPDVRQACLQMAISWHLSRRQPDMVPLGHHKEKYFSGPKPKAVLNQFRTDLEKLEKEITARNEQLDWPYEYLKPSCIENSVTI
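Hydroperoxide product was detected by ferrous iron/xylenol orange as the 573 to 405 nm absorbance ratio. Arachidonic acid at 40 uM (final) was turned over for 30 min at room temperature by 150 nM human 12hLO, pH 7.0 Hepes buffer, after 15 min compound preincubation.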
A549 tox: A549 cytotoxicity, counter-screen for Nrf2 inhibitors. A549 ARE-Fluc cells, CellTiter-Fluor viability, 18-24 h. Potency, µM (doses to about 46 µM), for inactives: at the top dose activity change, negative = cytotoxicity, most hits filed as inhibitors. actives 0.16% (n = 390,000). AID 504648; further: potency means the concentration at half of the fitted maximal effect; on the % scale 0 is the no-effect control and ±100 the full control effect
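A549 ARE-Fluc cells in 5% FBS OPTI-MEM, 5000 cells/well, rested 2 h then exposed to compounds in concentration-response for 18-24 h at 37 °C. Viability by CellTiter-Fluor fluorescence (Ex 405/Em 525) after 30 min; luciferase luminescence (BugLite, 15 min, RT) read afterwards.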
LDHA inh: LDHA (human) enzyme inhibition; activity change, % (values are at about 110 or 230 µM); P00338; actives 0.15% (n = 480,000); purified LDHA, NADH/diaphorase-resazurin fluorescence; hits give low values; AID 1347041; in the data active means activity change below about -30%; inconclusive means mostly about -25% to -30%;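 further: plate controls were DMSO wells for no effect and wells without enzyme for full effect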
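Remaining NADH was detected by diaphorase (0.133 mg/mL) converting 37 µM resazurin to fluorescent resorufin, read at 0 and 20 minutes. The preceding 5-minute room-temperature reaction used 2 nM LDHA, 0.2 mM sodium pyruvate and 0.06 mM NADH at pH 7.4.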
Numbers without * were called inactive; i = inactive; ? = inconclusive; / = no result shown; ! = not active in a repeat; [ ] = another dose, or the depositor's remark. Unless noted, the call rests on the fitted dose curve; in most records, active means well fitted curve in the direction sought with a large enough effect; inconclusive means small, poorly fitted or top-dose-only effect, or another doubt; inactive means no such curve, though single readings can be large; an effect the other way counts as inactive or inconclusive.

SMILES	Nrf2 ARE act	Nrf2 block	mIDH1 inhibitor	12-LOX inh	A549 tox	LDHA inh
CCc1ccccc1NC(=S)/N=C(\N)Nc1nc(C)c2cc(C)ccc2n1	7%	17%	8%	35µM*	-21%	-9
O=C(O)Cc1sc(Nc2cccc3ccccc23)nc1-c1ccccc1	7%	-17%	-2%	?	-5%	3
CCCCn1c(=S)[nH]c2c(=O)n(C)c(=O)n(C)c21	0%	/	-8%	45µM*	/	-2
CC(C)(C)OC(=O)NCCc1nnc(SCc2ccccc2)o1	-1%	0%	8%	?	-5%	-3
CCN1C(C(=O)c2ccccc2)=C(OC(=O)COc2ccc(C)cc2)c2ccccc2S1(=O)=O	-1%	23µM*	-10%	-24%	?	3
Cc1cc(C)c2nc(SCC(=O)NCCC3=CCCCC3)cc(C)c2c1	0%	-8%	1%	16µM*	-11%	-5
COc1cc2c(cc1OC)CN(C(=O)/C=C/c1ccc([N+](=O)[O-])cc1)CC2	5%	-5%	5%	14µM*	2%	-8
O=C(N/N=C/C(Cl)=C\c1ccccc1)c1cnccn1	16µM*	?	2%	0%	8%	2
C/C(=N/NC(N)=S)c1ccc(Br)s1	12%	?	1%	25µM*	-4%	-3
CN(Cc1c(F)cccc1Cl)C(=O)c1cccc(S(=O)(=O)N2CCN(Cc3ccccc3)CC2)c1	2%	?	-12%	9%	0%	-3
COc1ccc(CCCc2nnc(SCC(=O)Nc3ccc(Cl)cc3)o2)cc1	5%	21µM*	-8%	?	0%	-11
Cc1coc2c1c(C)cc1o/c(=N/O)c3c(c12)CCC3	/	/	/	?	/	3
O=C(Nc1ccc(F)c(Cl)c1)Nc1nnc([C@H]2C[C@H](O)[C@@H](CO)O2)s1	1%	/	/	-2%	/	-48*
O=C(CSc1nc(=O)n(Cc2ccncc2)c2c1CCC2)N1CCCC1	/	/	/	5%	/	0
O=C(/C=C/C(=O)c1ccc(Cl)cc1)c1ccccc1	/	/	/	2.5µM*	/	-2
COc1cccc(CNC(=O)CN(c2ccc(C(C)C)cc2)S(=O)(=O)c2c(C)noc2C)c1	2%	16µM*	3%	0%	-5%	-7
CCOC(=O)c1c(NC(=O)c2ccccc2C(=O)O)sc2c1CCCC2	0%	-16%	12%	-8%	-3%	-4
C=CCNc1nc(C(=O)OC(C)C(=O)Nc2ccc(N3CCOCC3)cc2)cs1 (stereo not given)	/	/	/	7%	/	-5
COc1cccc(N2CCN(c3ncccn3)CC2)c1	3%	?	2%	-13%	-5%	4
CCCc1nc(C)cc(N2CCC(NCCc3ccc(Cl)cc3)CC2)n1	/	/	/	8.9µM*	/	/
Cn1nc(C(=O)N2CCN(S(=O)(=O)c3ccc(Cl)cc3)CC2)c2ccccc2c1=O	0%	23µM*	3%	-29%	-8%	-3
O=C(O)c1ccc(NC2=C(Cl)C(=O)c3ccccc3C2=O)cc1	10%	1%	-8%	-21%	-11%	-1
CC1CCc2sc(C(=O)NC3CCCCC3)cc2C1 (stereo not given)	4%	?	1%	496%	-16%	1
CC(C#N)OC(=O)c1sccc1-c1ccccc1 (stereo not given)	/	/	/	-2%	/	2
Cc1cccnc1NC(=O)c1cc(-c2cccs2)nc2ccccc12	/	/	/	18%	/	10
SMILES	Nrf2 ARE act	Nrf2 block	mIDH1 inhibitor	12-LOX inh	A549 tox	LDHA inh
CCOC(=O)N1CCC(NC(=O)c2ccc3c(c2)N=C(CC)c2cc(C)ccc2S3)CC1	-1%	23µM*	7%	-14%	5%	1
O=C(CSc1ccc2c(c1)OCCCO2)c1ccc2c(c1)CCO2	/	/	/	?	/	-25
CC(=O)Nc1ccc(-c2csc(NC(=O)c3nn(C)c(=O)c4ccccc34)n2)cc1	/	/	/	24%	/	1
Cc1ccc2sc(N(Cc3cccnc3)C(=O)c3ccc(C#N)cc3)nc2c1C	/	/	/	-9%	/	2
Cc1ccc2nc(-c3ccco3)cc(C(=O)O)c2c1	/	/	/	7.9µM*!	/	20
Cc1nc2ccc([N+](=O)[O-])cc2nc1C	4%	1%	1%	3%	-1%	-1
O=C1S/C(=C/c2ccc(N3CCOCC3)o2)C(=O)N1Cc1ccc(F)cc1	1%	19%	13%	10µM*	3%	14
CCn1cc(-c2cc(C(=O)O)c3ccccc3n2)c(C)n1	0%	?	4%	13µM*!	-3%	-11
CC(C)Cn1nnnc1SCC(=O)N(Cc1cccs1)c1ccc2c(c1)OCCO2	/	/	/	?	/	4
CCOc1ccc(CN(C)C(=O)CNC(=O)c2ccccc2)cc1	2%	-26%	-16%	0%	1%	-2
CN(C)c1cccc(NC(=O)C(c2ccccc2)c2ccccc2)c1	/	/	/	-32%	/	6
Cc1nc(-c2ccc(S(=O)(=O)N3CCN(Cc4ccccc4)CC3)s2)cs1	0%	16µM*	-3%	?	3%	0
Cc1ccc(CN(Cc2ccco2)C(=O)COc2ccc(C(C)C)cc2)cc1	-1%	18µM*	8%	-7%	7%	8
O=C(Nc1ccc(Oc2cccc(C(F)(F)F)c2)nc1)c1cccs1	0%	16µM*	22%	95%	1%	-8
CCc1c(-c2ccc(Cl)cc2)ncn1Cc1cccc(-c2ccccc2)c1	/	/	/	8.9µM*	/	0
CCNC(=O)NC(=O)C(C)OC(=O)c1cc(-c2ccco2)nc2ccccc12 (stereo not given)	/	/	/	13µM*	/	-1
CC(=O)N(C)C1CCCc2ccccc21 (stereo not given)	/	/	/	66%[176 µM]	/	/
O=C(CNc1cc(S(=O)(=O)N2CCCCC2)ccc1N1CCCCC1)Nc1ccc(F)cc1	/	/	/	10µM*	/	2
c1ccc(CSc2ccc(Oc3ccc(SCc4ccccc4)cc3)cc2)cc1	/	/	/	-5%	/	-2
COCCN1CCN(C(=O)c2cc(COc3ccc(F)cc3F)on2)CC1	0%	-7%	8%	-28%	1%	-56*
Cc1nn(CC(O)c2cccc(F)c2)c(=O)c2ccccc12 (stereo not given)	/	/	/	-3%	/	-5
Cc1ccc(S(=O)(=O)N2CCN(CCS(=O)(=O)CCC(N)=O)CC2)cc1C	/	/	/	5%	/	5
COCCCNC1=C(Cl)C(=O)c2ccccc2C1=O	-2%	26µM*	-12%	-36%	-14%	-4
